The record followed here is PubChem BioAssay.

“And” between values parts separate entries of the source, which are not always exact repeats. Equal entries are not always repeated. A number with no mark means an inactive call. The source made the active and inactive calls.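 The calls were made as follows: active = inhibition at or above 50% relative to wild type and mutant plate controls; inactive = inhibition below 50%.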

The nature of this experiment: inhibitors of Chlamydomonas gravitaxis, primary screen, whole organism, Chlamydomonas reinhardtii, WT vs cilia-less mutant, absorbance, 96-well (AID 463189).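 Also: 0% = wild type cc124 cells in DMSO and 100% = ciliumless bld1 mutant cells.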 The following applies: OD600 absorbance, 2 days, at 10 µM, hits give high values.
The term inhibition denotes the drop in the measured response relative to a control, in per cent. For `CC(C)C1C2CCC(C2)C1N` (configuration not stated), the inhibition is 3.56%.

For `NC(N)=NCCC[C@H](N)C(=O)O`, the inhibition is -8.92%.

As for `O=C1Cc2c([nH]c3ccc(Br)cc23)-c2ccccc2N1`, the inhibition was -1.32%.

With `COCC(=O)O[C@]1(CCN(C)CCCc2nc3ccccc3[nH]2)CCc2cc(F)ccc2[C@@H]1C(C)C`, the inhibition is 11.6%.

`CCN(CC)C(=S)SSC(=S)N(CC)CC`: the inhibition is 12.2%.

Turning to `CC(=O)NNC(=O)N1Cc2ccccc2Oc2ccc(Cl)cc21`, the inhibition was 3.76%.

`O=C1NCC2(CCN(CCc3ccccc3)CC2)O1`: the inhibition is -9.32%.

As to `Cc1ccc(S(=O)(=O)N[C@@H](Cc2ccccc2)C(=O)CCl)cc1`, the inhibition was -2.77%.

`O=C(O)C1CCCNC1` (configuration not stated): the inhibition was -1.36%.

Turning to `NNCCc1ccccc1`, the inhibition is 3.74%.

Turning to `Nc1c(S(=O)(=O)O)cc(Nc2ccc(Nc3nc(Cl)nc(Nc4ccc(S(=O)(=O)O)cc4)n3)c(S(=O)(=O)O)c2)c2c1C(=O)c1ccccc1C2=O`, the inhibition is 8.09%.

On to `CCSC(=N)N`, for which the inhibition is 4.79%.

Consider `CC(C)(C)[C@]1(O)CCN2C[C@H]3c4ccccc4CCc4cccc(c43)[C@@H]2C1`, for which the inhibition is 3.49% and -7.42%.

As to `CC(=O)N[C@@H](Cc1c[nH]c2ccccc12)C(=O)OCc1cc(C(F)(F)F)cc(C(F)(F)F)c1`, the inhibition is -0.535%.

Consider `NCCCC(=O)O`, for which the inhibition was -6.87%.

On to `Cc1cc(N)c2ccccc2[n+]1CCCCCCCCCC[n+]1c(C)cc(N)c2ccccc21`, for which the inhibition is 147% (active).

Regarding `CC(C)(C)NCC(O)COc1nsnc1N1CCOCC1` (configuration not stated), the inhibition is -8.84%.
